Holding throughout (assay): protein-binding microarray (PBM); PBM: ~300 nM protein, 6 mM HEPES pH 7.8, 80 mM KCl, 0.5 mM EDTA, 0.5 mM EGTA, 6% glycerol, 35 ng/ul poly-dIdC, 1% milk, 1 h, room temperature; Ap Aiptasia and Nv Nematostella (sea anemones) / Co Capsaspora / Aq Amphimedon (sponge) / Dm Drosophila / Hu human; RHD is the Rel homology domain; high values mean tight binding
What all share (details): dsDNA, one strand shown

One experiment has as its target T1, GST-Ap-NF-kB RHD (Exaiptasia pallida (Aiptasia), UniProt A0A913YAJ5 2-422).
T1 sequence: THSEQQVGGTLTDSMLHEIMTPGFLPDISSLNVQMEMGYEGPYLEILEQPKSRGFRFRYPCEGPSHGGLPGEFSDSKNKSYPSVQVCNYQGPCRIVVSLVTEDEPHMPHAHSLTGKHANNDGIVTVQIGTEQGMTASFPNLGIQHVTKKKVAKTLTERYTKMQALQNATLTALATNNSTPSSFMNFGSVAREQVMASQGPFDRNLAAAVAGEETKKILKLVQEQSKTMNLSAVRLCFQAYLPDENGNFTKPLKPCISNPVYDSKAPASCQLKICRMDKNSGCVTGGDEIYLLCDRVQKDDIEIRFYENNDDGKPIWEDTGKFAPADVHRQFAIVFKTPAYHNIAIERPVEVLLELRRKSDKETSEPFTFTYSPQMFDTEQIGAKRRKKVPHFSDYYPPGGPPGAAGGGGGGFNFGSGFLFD

The target in experiment [1] is T2, GST-Nv-NF-kB (Cys allele) (Nematostella vectensis, UniProt E5G601 2-411).
T2 sequence: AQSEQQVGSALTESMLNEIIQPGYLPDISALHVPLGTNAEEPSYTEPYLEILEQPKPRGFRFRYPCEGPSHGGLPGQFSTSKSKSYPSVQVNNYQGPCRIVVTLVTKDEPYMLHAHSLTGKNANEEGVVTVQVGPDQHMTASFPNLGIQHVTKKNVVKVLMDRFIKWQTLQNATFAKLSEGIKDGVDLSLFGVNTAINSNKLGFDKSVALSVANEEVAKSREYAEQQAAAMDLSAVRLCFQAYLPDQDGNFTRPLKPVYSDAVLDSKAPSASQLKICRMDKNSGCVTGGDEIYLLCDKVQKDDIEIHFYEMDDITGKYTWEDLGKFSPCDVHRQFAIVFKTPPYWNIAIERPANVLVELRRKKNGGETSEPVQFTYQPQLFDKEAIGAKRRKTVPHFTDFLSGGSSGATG

Experiment [2] deals with T3, GST-Nv-NF-kB (Ser allele) (Nematostella vectensis, UniProt A7UNT2 2-411).
T3 sequence: T2 sequence with Q21R, C66S, S207N, E215Q, V217A, E225K, A268E, D399E

The next experiment deals with T4, GST-Co-NF-kB (Capsaspora owczarzaki, UniProt F1ARL5 200-546).
T4 sequence: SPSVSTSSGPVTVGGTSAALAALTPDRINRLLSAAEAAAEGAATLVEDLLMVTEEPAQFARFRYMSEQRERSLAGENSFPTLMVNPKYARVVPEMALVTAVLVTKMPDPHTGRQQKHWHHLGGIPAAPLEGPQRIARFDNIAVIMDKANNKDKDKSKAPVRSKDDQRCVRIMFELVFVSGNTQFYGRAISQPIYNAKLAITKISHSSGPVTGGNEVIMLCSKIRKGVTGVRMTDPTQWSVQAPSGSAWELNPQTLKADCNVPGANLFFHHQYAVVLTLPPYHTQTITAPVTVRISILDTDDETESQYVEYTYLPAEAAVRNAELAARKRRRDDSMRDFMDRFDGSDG

The next experiment has as its target T5, GST-Dm-Relish (Drosophila melanogaster, UniProt Q94527 99-473).
T5 sequence: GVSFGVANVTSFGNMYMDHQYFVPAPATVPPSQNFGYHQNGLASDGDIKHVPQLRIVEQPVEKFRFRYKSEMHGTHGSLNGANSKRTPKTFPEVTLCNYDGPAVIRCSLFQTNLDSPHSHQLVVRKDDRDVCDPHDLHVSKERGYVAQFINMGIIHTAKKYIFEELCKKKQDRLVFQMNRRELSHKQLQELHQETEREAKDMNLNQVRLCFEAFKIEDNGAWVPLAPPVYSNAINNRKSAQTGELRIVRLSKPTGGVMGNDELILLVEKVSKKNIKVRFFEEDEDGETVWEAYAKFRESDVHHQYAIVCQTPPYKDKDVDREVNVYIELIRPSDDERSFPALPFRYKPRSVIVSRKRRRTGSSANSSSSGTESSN

A further experiment deals with T6, GST-Aq-NF-kB (Amphimedon queenslandica, UniProt A9Y5G7 2-389).
T6 sequence: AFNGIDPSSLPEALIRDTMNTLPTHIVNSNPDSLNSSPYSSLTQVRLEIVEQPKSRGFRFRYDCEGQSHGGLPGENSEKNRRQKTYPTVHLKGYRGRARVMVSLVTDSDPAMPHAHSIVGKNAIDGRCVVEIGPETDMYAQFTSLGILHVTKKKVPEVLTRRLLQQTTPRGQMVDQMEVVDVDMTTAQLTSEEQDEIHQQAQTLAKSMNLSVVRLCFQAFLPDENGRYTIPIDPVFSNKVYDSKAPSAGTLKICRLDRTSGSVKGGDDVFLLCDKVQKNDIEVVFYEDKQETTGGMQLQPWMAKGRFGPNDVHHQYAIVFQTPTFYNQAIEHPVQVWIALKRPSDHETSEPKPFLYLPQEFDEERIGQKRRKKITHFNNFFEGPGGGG

A further experiment has as its target GST-Hu-p50 (Homo sapiens, UniProt P19838 7-356).

Residue numbers refer to the chain shown, from its start.

Sequence of GST-Hu-p50 (P19838 7-356): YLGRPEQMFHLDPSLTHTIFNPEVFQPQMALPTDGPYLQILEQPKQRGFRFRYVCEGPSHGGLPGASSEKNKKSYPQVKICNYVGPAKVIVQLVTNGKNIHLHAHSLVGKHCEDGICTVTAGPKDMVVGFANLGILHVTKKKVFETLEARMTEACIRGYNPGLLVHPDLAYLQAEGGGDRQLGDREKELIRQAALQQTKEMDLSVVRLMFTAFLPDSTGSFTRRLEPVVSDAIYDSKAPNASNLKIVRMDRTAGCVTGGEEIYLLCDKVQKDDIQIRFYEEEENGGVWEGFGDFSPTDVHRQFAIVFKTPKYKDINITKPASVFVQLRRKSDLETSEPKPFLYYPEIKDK

For the sequence “CCGATTAACATCAGGGAACACCCTGATGTTAATCGGGTCTTGATTCGCTTGACGCTGCTG”, the binding signal with GST-Ap-NF-kB RHD came out at 5.03 z-score; in experiment [1], 4.73 z-score; in experiment [2] it was 1.87 z-score; in the experiment with GST-Co-NF-kB, 2.35 z-score; with GST-Dm-Relish it was 8.18 z-score; in the experiment with GST-Aq-NF-kB it was 7.15 z-score. In addition, in the experiment with GST-Hu-p50, the binding signal turned out to be 3.05 z-score.
In the case of “CCGATTAACATCAACAATCCCCCTGATGTTAATCGGGTCTTGATTCGCTTGACGCTGCTG”, the binding signal with GST-Ap-NF-kB RHD was found to be 7.89 z-score; in experiment [1], 7.16 z-score; in experiment [2], 7.92 z-score; with GST-Co-NF-kB, 5.22 z-score; in the experiment with GST-Dm-Relish, 5.46 z-score; in the experiment with GST-Aq-NF-kB it was 5.71 z-score. In the experiment with GST-Hu-p50, this sequence had a binding signal of 6.6 z-score.
Regarding “CCGATTAACATCAAACATTCCCATGATGTTAATCGGGTCTTGATTCGCTTGACGCTGCTG”, the binding signal came to 1.96 z-score with GST-Ap-NF-kB RHD; 3.21 z-score in experiment [1]; 2.5 z-score in experiment [2]; 2.38 z-score with GST-Co-NF-kB; 1.59 z-score with GST-Dm-Relish; 3.52 z-score in the experiment with GST-Aq-NF-kB. Further, in the experiment with GST-Hu-p50, the binding signal was found to be 2.11 z-score.
“CCGATTAACATCAAGAAGTTCCCTGATGTTAATCGGGTCTTGATTCGCTTGACGCTGCTG”: the binding signal worked out at 3.54 z-score with GST-Ap-NF-kB RHD; 3.73 z-score in experiment [1]; 2.6 z-score in experiment [2]; 2.42 z-score in the experiment with GST-Co-NF-kB; 3.58 z-score with GST-Dm-Relish; 4.79 z-score with GST-Aq-NF-kB. In the experiment with GST-Hu-p50, this sequence registered a binding signal of 3.17 z-score.
Consider “CCGATTAACATCAAAAATCCACCTGATGTTAATCGGGTCTTGATTCGCTTGACGCTGCTG”, for which the binding signal in the experiment with GST-Ap-NF-kB RHD was 2.25 z-score; in experiment [1], 2.65 z-score; in experiment [2], 3.34 z-score; in the experiment with GST-Co-NF-kB, 1.26 z-score; in the experiment with GST-Dm-Relish, 4.27 z-score; with GST-Aq-NF-kB it was 3.29 z-score. In the experiment with GST-Hu-p50, this sequence returned a binding signal of 4.62 z-score.
For the sequence “CCGATTAACATCACGGGGAACTCTGATGTTAATCGGGTCTTGATTCGCTTGACGCTGCTG”, the binding signal in the experiment with GST-Ap-NF-kB RHD amounted to 6.71 z-score; in experiment [1], 6.61 z-score; in experiment [2], 6.85 z-score; with GST-Co-NF-kB it was 6.94 z-score; in the experiment with GST-Dm-Relish, 7.12 z-score; with GST-Aq-NF-kB it was 4.95 z-score. The binding signal with GST-Hu-p50 was 4.53 z-score.
“CCGATTAACATCAAATTGTCCCCTGATGTTAATCGGGTCTTGATTCGCTTGACGCTGCTG”: the binding signal with GST-Ap-NF-kB RHD worked out at 4.64 z-score; in experiment [1], 5.87 z-score; in experiment [2], 6.62 z-score; with GST-Co-NF-kB it was 6.08 z-score; in the experiment with GST-Dm-Relish, 2.6 z-score; in the experiment with GST-Aq-NF-kB it was 4.84 z-score. In addition, in the experiment with GST-Hu-p50, the binding signal turned out to be 4.96 z-score.
For “CCGATTAACATCACGGGGAAAACTGATGTTAATCGGGTCTTGATTCGCTTGACGCTGCTG”, the binding signal with GST-Ap-NF-kB RHD was 7.27 z-score; in experiment [1], 7.6 z-score; in experiment [2] it was 9.43 z-score; in the experiment with GST-Co-NF-kB it was 10.2 z-score; with GST-Dm-Relish, 5.68 z-score; in the experiment with GST-Aq-NF-kB, 5.55 z-score. Moreover, in the experiment with GST-Hu-p50, the binding signal worked out at 5.8 z-score.
On to “CCGATTAACATCAAAAAGCCCCCTGATGTTAATCGGGTCTTGATTCGCTTGACGCTGCTG”, for which the binding signal with GST-Ap-NF-kB RHD was 7.94 z-score; in experiment [1] it was 9.31 z-score; in experiment [2], 7.92 z-score; in the experiment with GST-Co-NF-kB it was 3.86 z-score; with GST-Dm-Relish, 9.41 z-score; in the experiment with GST-Aq-NF-kB, 8.57 z-score. Moreover, in the experiment with GST-Hu-p50, the binding signal is 7.23 z-score.
As to “CCGATTAACATCAATATCCCCCATGATGTTAATCGGGTCTTGATTCGCTTGACGCTGCTG”, the binding signal with GST-Ap-NF-kB RHD was determined as 6.62 z-score; in experiment [1], 4.94 z-score; in experiment [2], 5.43 z-score; in the experiment with GST-Co-NF-kB it was 6.5 z-score; with GST-Dm-Relish it was 3.73 z-score; with GST-Aq-NF-kB it was 4.55 z-score. For the same sequence, in the experiment with GST-Hu-p50, the binding signal is 5.2 z-score.
Regarding “CCGATTAACATCAAAATTCCCCGTGATGTTAATCGGGTCTTGATTCGCTTGACGCTGCTG”, the binding signal with GST-Ap-NF-kB RHD worked out at 9.41 z-score; in experiment [1] it was 11.3 z-score; in experiment [2], 11.6 z-score; in the experiment with GST-Co-NF-kB, 10.6 z-score; in the experiment with GST-Dm-Relish, 8.96 z-score; in the experiment with GST-Aq-NF-kB it was 8.42 z-score. Also, the binding signal with GST-Hu-p50 worked out at 7.28 z-score.
For the sequence “CCGATTAACATCAGGGGAAACCATGATGTTAATCGGGTCTTGATTCGCTTGACGCTGCTG”, the binding signal amounted to 6.6 z-score with GST-Ap-NF-kB RHD; 7.42 z-score in experiment [1]; 10.1 z-score in experiment [2]; 8.24 z-score in the experiment with GST-Co-NF-kB; 6.18 z-score in the experiment with GST-Dm-Relish; 5.84 z-score with GST-Aq-NF-kB. In the experiment with GST-Hu-p50, this sequence returned a binding signal of 5.64 z-score.

Values taken from PMC5700166.
